From PubChem BioAssay (EPA / NIEHS)
Values joined by “and” are separate entries in the source; they are usually repeats but may differ in a detail not shown here. Equal entries are not always repeated. Some compounds were tested as several samples or in several runs, with calls that do not always agree. Active and inactive are the calls of the source. Rule for the calls: active = hit-call score of the fitted dose curve at least 0.9, where 1 is the maximum; inactive = score below 0.9.

Assay: ATG_AP_1_CIS: Attagene CIS-FACTORIAL HepG2 Assay for human Activator Protein 1 (AP-1) (AID 2282931)
Conditions: HepG2 Attagene cis-factorial AP-1 reporter mRNA; actives raise or lower the signal
Description: ATG_CIS is a cell-based, multiplexed-readout assay that uses HepG2, a human liver cell line, with measurements taken at 24 hours after chemical dosing in a 24-well plate.ATG_AP_1_CIS is one of 52 assay component(s) measured or calculated from the ATG_CIS assay. It is designed to make measurements of mRNA induction, a form of inducible reporter, as detected with fluorescence intensity signals by Reverse transcription polymerase chain reaction (RT-PCR) and Capillary electrophoresis technology.Data from the assay component ATG_AP_1_CIS was analyzed into 1 assay endpoint. This assay endpoint, ATG_AP_1_CIS, was analyzed with bidirectional fitting relative to DMSO as the negative control and baseline of activity. Using a type of inducible reporter, measures of mRNA for gain or loss-of-signal activity can be used to understand the reporter gene at the transcription factor-level as they relate to the gene FOS and JUN. Furthermore, this assay endpoint can be referred to as a primary readout, because this assay has produced multiple assay endpoints where this one serves a reporter gene function. To generalize the intended target to other relatable targets, this assay endpoint is annotated to the dna binding intended target family, where the subfamily is basic leucine zipper.
Human liver HepG2 cells are transiently transfected with multiple reporter transcription units (MRTUs) in 6-well plates using FuGene 6 reagent (Roche; 3 ml FuGene/1 mg DNA). The MRTU constructs are regulated by a cis-regulating element (promoter). […] A major difference between the CIS and TRANS system is that in CIS activities of endogenous TFs are measured, whereas the TRANS assay evaluates changes in activities of exogenous, chimeric NR-Gal4 proteins. […] At the end of 24 hour incubation, total RNA was isolated using TriZol reagent (Invitrogen). The isolated RNA is then reverse-transcribed using oligo(dT) primer and Mo-MLV reverse transcriptase (Invitrogen) with DNAse I (Ambion) treatment for 30 min. The one-tenth of the produced cDNA was amplified by PCR using Taq DNA polymerase (Invitrogen) and two reporter sequence-specific primers. The PCR products were fluorescently labeled by primer extension with 6-arboxyfluorescein (6-FAM) 5'-labeled reporter sequence-specific primer (2 min at 95 C, 20 s at 68 C and 10 min at 72 C) and these products were digested with 5U of HpaI (New England Biolabs) for 2h at 37 C. The fragments were purified using Qiaquick PCR columns (Qiagen), analyzed on an ABI 3130xL genetic analyzer (Applied Biosystems) with peak positions identified by using a set of X-rhodamine (ROX)-labeled MapMarker1000 molecular weight standards (BioVentures). The raw capillary electrophoresis data was processed using Attagraph software (Attagene).

| Compound | outcome | AC50 |
| --- | --- | --- |
| CCCCCCCCCc1ccc(O)cc1 | inactive | 178 µM (active) |
| O=NN(c1ccccc1)c1ccccc1 | – | 118 µM (active) |
| Nc1ccc(-c2ccc(N)cc2)cc1 | inactive | – |
| CC#Cc1cc(C)nc(Nc2ccccc2)n1 | inactive | – |
| C1CC2OC2CC1C1CO1 (stereo not given) | inactive | – |
| Oc1ccc(Cl)cc1Cl | inactive | – |
| CCOP(=S)(OCC)SCSC(C)(C)C | inactive | – |
| CCOCCOC(C)=O | inactive | – |
| O=C(O)C(F)(F)C(F)(F)C(F)(F)C(F)(F)C(F)(F)C(F)(F)C(F)(F)C(F)(F)F | – | 50.5 µM (active) and 274 µM (active) and 16.7 µM (active) |
| N#Cc1ccc(N(CC(N)=O)CC(F)(F)F)cc1C(F)(F)F | inactive | – |
| C[C@]12CCC(=O)C=C1CC[C@@H]1[C@@H]2CC[C@]2(C)C(=O)CC[C@@H]12 | inactive | – |
| CN(C)CCO | inactive | – |
| CCSC(=O)N(CC)C1CCCCC1 | inactive | – |
| OCC(O)CO | inactive | – |
| c1cc2ccc3cccc4ccc(c1)c2c34 | inactive | – |
| CCOC(=O)C(O)(c1ccc(Cl)cc1)c1ccc(Cl)cc1 | inactive | – |
| O=S(=O)(O)C(F)(F)C(F)(F)C(F)(F)C(F)(F)C(F)(F)C(F)(F)F | inactive | 117 µM (active) |
| CC(C)C(=O)OCC(C)(C)C(OC(=O)C(C)C)C(C)C (stereo not given) | inactive | – |

| Compound | outcome | AC50 |
| --- | --- | --- |
| CO/C=C(/C(=O)OC)c1ccccc1COc1cccc(C(F)(F)F)n1 | inactive | – |
| Clc1ccc(C(Cl)(Cl)Cl)cc1 | inactive | – |
| CC(c1ccc(O)cc1)(c1ccc(O)cc1)c1ccc(O)cc1 | – | 17.9 µM (active) |
| O=C(NC(=O)c1cc(F)c(F)cc1Cl)Nc1cc(F)ccc1N1CCC(C(=O)O)CC1 | inactive | – |
| Cc1ccc(O)c(C)c1 | inactive | – |
| CCC(C)(c1ccc(O)cc1)c1ccc(O)cc1 | inactive | 59.3 µM (active) and 33.4 µM (active) and 15.6 µM (active) |
| O=S(=O)(O)C(F)(F)C(F)(F)C(F)(F)C(F)(F)F | inactive | – |
| Cc1cc2c3c(c1)C(c1ccccc1)=N[C@@H](NC(=O)c1ccncc1)C(=O)N3CC2 | inactive | – |
| O=C(O)C(F)(F)C(F)(F)C(F)(F)C(F)(F)C(F)(F)C(F)(F)C(F)(F)C(F)(F)C(F)(F)F | inactive | 59 µM (active) and 12.1 µM (active) |
| O=C(NC(=O)c1c(F)cccc1F)Nc1cc(Cl)c(OC(F)(F)C(F)F)c(Cl)c1 | inactive | – |
| Cc1cccc([N+](=O)[O-])c1 | inactive | – |
| Cc1cccc(C)c1N | inactive | – |
| Oc1c(Cl)c(Cl)c(Cl)c(Cl)c1Cl | inactive | 13.7 µM (active) and 3.6 µM (active) |
| CC(C)(c1ccccc1)c1ccc(O)cc1 | – | 45.8 µM (active) [middle of 4 runs] |
| Sc1ccccc1 | inactive | – |
| Clc1ccc(Cl)cc1 | inactive | – |
| ClC1=C(Cl)[C@]2(Cl)[C@@H]3[C@@H]4C[C@@H]([C@H]5O[C@@H]45)[C@@H]3[C@@]1(Cl)C2(Cl)Cl | inactive | – |
